Experimental data published in PubChem BioAssay (NCI).
Compounds without any hit were thinned out: in the full panel of roughly 83,000, 20% have a hit.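 Assay: single dose, 48 h. Readout: percent growth (0 = no net growth; negative = cell death). Active: <10.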 A number with no mark means an inactive call. Calls of active or inactive are those of the source.

Tests used:
Test in all cases: NCI-60 one-dose screen, 48 h (100 = growth as untreated, 0 = no growth, -100 = all killed)
Details in all cases: 10 µM unless noted
[1] = tested on: SK-MEL-2 melanoma
[2] = tested on: EKVX NSCLC
[3] = tested on: SN12C renal
[4] = tested on: UO-31 renal
[5] = tested on: TK-10 renal
[6] = tested on: ACHN renal
[7] = tested on: CAKI-1 renal
[8] = tested on: CCRF-CEM leukemia
[9] = tested on: MOLT-4 leukemia
[10] = tested on: A498 renal

| Compound | growth [1] | growth [2] | growth [3] | growth [4] | growth [5] | growth [6] | growth [7] | growth [8] | growth [9] | growth [10] [%] |
| --- | --- | --- | --- | --- | --- | --- | --- | --- | --- | --- |
| CC[C@@H](c1ccc(O)c(O)c1)[C@@H](CC)c1ccc(O)c(O)c1 | 93.6% | 117% | 99.8% | -1.68% (active) | 97% | 9.03% (active) | 6.55% (active) | 7.86% (active) | 59.9% | – |
| O=C(c1ccccc1)c1ccc(Oc2ccc([N+](=O)[O-])cc2[N+](=O)[O-])cc1 | 34.9% | 99.6% | 71.6% | 48.7% | 83.4% | 50.4% | 27.3% | 27.4% | 78.3% | – |
| O=C(O)c1ccc(CNS(=O)(=O)c2ccc3ccccc3c2)cc1 | 0.434% (active) | 111% | 100% | 94.7% | 109% | 101% | 112% | 117% | 84.1% | 102 |
| Cc1cc(C)c(C(=O)c2cccs2)c(C)c1 | 100% | 117% | 94% | 67.8% | 96.2% | 108% | 95.2% | 97.9% | 104% | – |
| N#Cc1ccc(-c2csc(Nc3ccc4nc5n(c(=O)c4c3)CCC5)n2)cc1 | 95.4% | 99% | 104% | 100% | 110% | 108% | 102% | 51.8% | 92.8% | – |
| COc1cc(/C(Cl)=C/C=C/C(=O)c2c(C)[n+]([O-])c3ccc(Cl)cc3[n+]2[O-])cc(OC)c1OC | 28.5% | 89.3% | 31.9% | 45.7% | 71.6% | 26.9% | 41.3% | 8.02% (active) | 12.4% | 85.1 |
| CO[C@H]1/C=C/O[C@@]2(C)Oc3c(C)c(O)c4c(O)c(c(/C=N/N5C(C)CN(Cc6ccc(C#N)cc6)CC5C)c(O)c4c3C2=O)NC(=O)/C(C)=C\C=C\[C@H](C)[C@H](O)[C@@H](C)[C@@H](O)[C@@H](C)[C@H](OC(C)=O)[C@@H]1C (some centres undefined) | 61.2% | 17.1% | 39.4% | 24.6% | 19.7% | 26.3% | 39.1% | 12.1% | -2.17% (active) | 20.5 |
| N#Cc1c(-c2ccccc2)cc(-c2ccccc2)n(CCCC(=O)O)c1=O | 97.8% | 94% | 96.2% | 85.8% | 124% | 97.8% | 97.1% | 104% | 97.3% | – |
| O=[N+]([O-])c1ccc(N=Nc2c(Cl)cc(O)cc2Cl)cc1 | -19.1% (active) | 1.71% (active) | 0.728% (active) | -31.5% (active) | 9.62% (active) | 1.34% (active) | -11.9% (active) | 8.97% (active) | -19% (active) | – |
| BrC1CC(Br)c2c1c1c(c3c2C(Br)CC3Br)C(Br)CC1Br (centres undefined) | 115% | 101% | 109% | 39.9% | 121% | 87.2% | 94.5% | 114% | 75.8% | – |
| CNNc1ncnc2c1cnn2-c1ccc(S(N)(=O)=O)cc1 | 98.3% | 106% | 105% | 94.3% | 102% | 93% | – | 81.6% | 86.6% | 112 |
| Cc1cc(C)nc(NS(=O)(=O)c2ccc(Nc3nc4nc(SCc5ccccc5)nc(-c5ccc(O)cc5)c4c(=O)[nH]3)cc2)n1 | 92% | 96% | 102% | 97% | 105% | 104% | 85.9% | 71.2% | 73.8% | – |
| COc1ccc(OC)c(CCn2cncc2-c2c[nH]c3cc(Br)ccc23)c1 | 7.7% (active) | 35.3% | 49.5% | 39.5% | 45.9% | 58.3% | 35.5% | 36.8% | 16.2% | – |
| Nc1nc(SCc2cccnc2)c2ncn(C3OC(CO)C(O)C3O)c2n1 (centres undefined) | 109% | 101% | 89.2% | 72.7% | 99.5% | 92.2% | 98.6% | 115% | 111% | – |
| CC(=O)O[C@H]1CC[C@@]2(C)C(=CC[C@@H]3[C@@H]2CC[C@]2(C)C(c4cccnc4)=CC[C@@H]32)C1 | 23.6% | 49.5% | 96.7% | 33.5% | 90.8% | 44.7% | – | 48.3% | 46% | 91.5 |
| CCCCCCCCCCN1CCC(N2CCCCC2)CC1 | -19.9% (active) | 37.4% | 45.4% | -86.7% (active) | 25.2% | 38.2% | – | 6.95% (active) | -26% (active) | 74.2 |
| O=C(Nc1ccccc1OC(=O)c1ccccc1)c1ccccc1 | 83.1% | 110% | 69.6% | 77.4% | 101% | 98.9% | 91.5% | 27.1% | 26.2% | – |
| c1ccc2nc(N/N=C3\CCCCC3C3CCCCC3)ccc2c1 (centres undefined) | 34.6% | 33.5% | 59.4% | 60.9% | 72.8% | 44.5% | 43.4% | 7.99% (active) | 6.97% (active) | – |
| COc1ccc2cc(C3=CC(=O)CCC3)ccc2c1 | 92.7% | 99.1% | 97.2% | 92.4% | 100% | 107% | 102% | 90.9% | 92.9% | – |
| O=C(Nc1nc(-c2ccc(Cl)cc2)cs1)c1cc(-c2ccc(Br)cc2)nc2ccc(Cl)cc12 | 22.8% | 77.3% | 35.8% | 34.7% | 130% | 63.6% | 81.4% | 39.2% | 18.5% | – |
| COc1ccc2[nH]c(=O)c(CNc3ccc(Nc4nccc(-c5ccc(Cl)cc5)n4)cc3)cc2c1 | 87% | 94% | 87.1% | 64% | 102% | 90.1% | 97.6% | 75.7% | 48.4% | – |
| Nc1nc(Nc2ccccc2SSc2ccccc2Nc2nc(N)nc(C(Cl)(Cl)Cl)n2)nc(C(Cl)(Cl)Cl)n1 | 72.3% | 67.5% | 19.3% | -38.5% (active) | 116% | -25.3% (active) | 52.2% | 45.5% | 46.7% | – |
| O=C1NC(=O)/C(=C/c2ccc(Cl)cc2Cl)N1 | 103% | 77.4% | 107% | 80.7% | 110% | 109% | 102% | 92.3% | 94.5% | – |
| CCN1CCN(c2nc(NNC(=O)Cc3ccccc3)nc(N3CCN(C(c4ccccc4)c4ccccc4)CC3)n2)CC1 | 37.6% | 75.7% | 77.9% | 61.7% | 89.1% | 86.4% | 39.5% | 42.6% | 38.5% | – |
| Nc1nc(Nc2ccccc2SSc2ccccc2Nc2nc(N)nc(-c3cccc(Cl)c3)n2)nc(-c2cccc(Cl)c2)n1 | 105% | 90.5% | 62.1% | 83.9% | 154% | 88.8% | 75.5% | 68.1% | 80.4% | – |
| N/C(=N\C(N)=N\c1nc2ccccc2s1)c1ccnc(Cl)c1 | 29% | 51.3% | 57.6% | 56.5% | 75.7% | 47.8% | 21.6% | 19.2% | 33.6% | – |
| NC(=O)NC1(C(=O)O)CCCC1 | 108% | 115% | 105% | 101% | 108% | 105% | 99.9% | 98.6% | 98.2% | – |
| Cc1ccc(-c2csc(N)n2)cc1 | 107% | 104% | 96% | 88.6% | 97.2% | 97.7% | 99.2% | 92% | 90.3% | – |
| COc1ccc2c(c1)[n+](=O)c(/C=C/C(=O)c1cc(OC)c(OC)c(OC)c1)c(C)n2[O-] | 56% | 71.3% | 40.5% | 49.1% | 62.9% | 47.7% | – | -25.9% (active) | 0.943% (active) | 99.3 |
